About 5,800 (36%) of roughly 16,000 compounds were called active. Not shown: some 23% with an inconclusive outcome. The list shows a part of the results. Unmarked numbers belong to inactive results. Calls come from the whole dose curve; as a rule, active = well fitted curve in the direction sought with a large enough effect; inconclusive = small, poorly fitted or top-dose-only effect, or effect the other way; inactive = no such curve, though single readings can be large or run the other way. Square brackets hold non-standard residues; d marks the D form. Peptide text beside a SMILES is read from it. * marks the point of attachment. ξ: configuration not given here. Cbz = O=C(OCc1ccccc1)*; ξA = CC(N)C(=O)O
% is set by controls: 0 for no effect and ±100 for the full control effect.

The assay deals with Cytochrome P450 2C19 (Homo sapiens) (UniProt P33261). The assay is described as follows: Cytochrome panel assay with activity outcomes. As to conditions: recombinant CYP, pro-luciferin dealkylation, luminescence, p450-cyp2c19; series mostly up to 57.1 µM.
Cytochrome P450 2C19 (Homo sapiens), sequence (P33261 whole entry, looked up): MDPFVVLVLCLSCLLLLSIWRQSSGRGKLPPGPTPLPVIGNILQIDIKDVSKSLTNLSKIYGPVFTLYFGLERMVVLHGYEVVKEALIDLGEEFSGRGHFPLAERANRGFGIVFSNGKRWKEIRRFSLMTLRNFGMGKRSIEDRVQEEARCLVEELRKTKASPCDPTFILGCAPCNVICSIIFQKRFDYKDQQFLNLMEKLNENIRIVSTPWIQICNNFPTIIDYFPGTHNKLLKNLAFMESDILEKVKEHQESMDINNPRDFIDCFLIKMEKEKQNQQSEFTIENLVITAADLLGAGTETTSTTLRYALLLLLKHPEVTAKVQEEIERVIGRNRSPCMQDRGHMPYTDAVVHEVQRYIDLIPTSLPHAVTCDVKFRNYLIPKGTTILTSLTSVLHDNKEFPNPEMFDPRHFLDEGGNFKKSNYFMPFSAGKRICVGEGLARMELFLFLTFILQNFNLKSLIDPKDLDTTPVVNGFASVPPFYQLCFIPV
As for `CCc1ccc(OCC(=O)OC2CCS(=O)(=O)C2)cc1` (stereo not given), the AC50 (as a rule, the midpoint of the concentration-response curve, whichever way the signal moves) is “inactive”.
With `COc1ccc(CNC(=O)Nc2cccs2)cc1OC`, the AC50 is 5.62 µM (active).
Same read-out and setting: with `N#Cc1c(-c2ccccc2)no[n+]1[O-]` the entry was “inactive”.
On the same count and under the same terms, the same measure for `Nc1c2c(=O)oc(-c3ccccc3)cc2nn1-c1ccccc1`: 14.1 µM (active).
Consider `CC1CCCN(C(=O)c2sc3cc([N+](=O)[O-])ccc3c2Cl)C1` (stereo not given), for which the AC50 is 3.98 µM (active).
As to `COc1cc(=O)n2c(n1)SCCC2`, the AC50 result was “inactive”.
For the compound `COC(=O)CSc1nnc(CNc2ccc(Cl)cc2)n1-c1ccccc1`, the AC50 is 5.01 µM (active).
Take `Cc1ccc(C(=O)Oc2cc(C)n(C)c(=O)c2)cc1`: the AC50 result was “inactive”.
As to `N[C@@H](C(=O)O)c1ccc(C(=O)O)c(O)c1`, the AC50 result is “inactive”.
The same measure, in the same setting: the same measure for `CCN=C(Nc1cccc(F)c1)SC1CC(=O)N(c2ccc(OC)cc2)C1=O` (stereo not given): 3.98 µM (active).
With `CN(CC(=O)O)Cc1c(O)c(Cl)cc(Cl)c1Cl`, the activity, negative = inhibition is 40.6% [at 11.4 µM].
On the same count and under the same terms, the same measure for `N#C/C(=C\NC(=S)c1ccncc1)c1nc2ccccc2s1`: -29.2% [at 11.4 µM]; for `CN1CCCN(C)C1c1cc([N+](=O)[O-])ccc1O`: -15% [at 11.4 µM].
Still for that read-out and setting: the same measure for `C=CC[C@@H]1C=C[C@@H](O/N=C\[C@@H](OC)[C@H](C)/C=C\CC(=O)OC)[C@@H](CO)O1`: -6.92% [at 11.4 µM]; for `CCOc1ccc2c(ccc(/C=C\c3cc(C)c4cccnc4c3O)[n+]2C)c1`: 27.7% [at 11.4 µM].
Turning to `COC(=O)CCC(NC(=O)OCc1ccccc1)C(=O)NC(CC(C)C)C(=O)OC` (stereo not given) (Cbz-Glu(OMe)-Leu-OMe; configuration not given here), the AC50 is 11.2 µM (active).
Turning to `Cn1c(SC2=CS(=O)(=O)c3ccccc32)nc2ccccc21`, the AC50 was 17.8 µM (active).
Regarding `OCCN=c1cc(-c2ccccc2)oc2ccc(Cl)cc12`, the AC50 is 1.58 µM (active).
For the compound `CS/C(N)=N/N=C/c1ccc([N+](=O)[O-])cc1`, the AC50 was 14.1 µM (active).
In the case of `CCOC(=S)SCC(=O)O`, the activity, negative = inhibition is 38.2% [at 11.4 µM].
`O=C1CCCC=C1[C@H](CCc1ccccc1)OC(=O)c1ccc(Br)cc1`: the AC50 is 1.58 µM (active).
Same read-out and setting: with `COC(=O)CNC(=O)C(C)NC(=O)CNC(=O)OCc1ccccc1` (stereo not drawn) (Cbz-Gly-[ξA]-Gly-OMe) the figure was 31.6 µM (active); with `Cc1ccccc1-c1nc(N2CCN(C)CC2)c2ccccc2n1`, “inactive”.
For `CSCC[C@H](C=O)NC(=O)[C@H](CC(C)C)NC(=O)[C@H](CC(C)C)NC(C)=O` (Ac-Leu-Leu-[dM]-aldehyde), the AC50 entry is “inactive”.
On to `Cc1sc2ccccc2[n+]1CCC(=O)O`, for which the activity, negative = inhibition is 13.1% [at 11.4 µM].
Same read-out and setting: with `Nc1ccn([C@@H]2CC[C@H](CO)O2)c(=O)n1` the figure was 5.48% [at 25.6 µM].
The same measure, in the same setting: with `COc1ccc(OC[C@@H](CO)OC)cc1` the figure was 28.9% [at 11.4 µM].
Consider `COc1ccc(COC(=O)N/N=C2/C[C@@H](O)[C@@H](O)[C@@H]3[C@@H]4C(=O)N(c5cccc(Oc6ccccc6)c5)C(=O)[C@H]4CC[C@@H]23)cc1`, for which the activity, negative = inhibition is 20.4% [at 11.4 µM].
`Cc1ccc(-n2c(C)nc3c(cnn3-c3ccc(F)cc3)c2=O)cc1C`: the AC50 is 22.4 µM (active).
For the compound `Cc1ccc(S(=O)(=O)N=Nc2c(O)[nH]c3cc(O)c(C(=O)O)cc23)cc1`, the activity, negative = inhibition was 38.4% [at 11.4 µM].
Turning to `COc1ccc(OC)c(S(=O)(=O)N2CCC(C(=O)NCCc3ccccc3)CC2)c1`, the AC50 result was “inactive”.
Regarding `COC(=O)C1=C(C)NC(C)=C([N+](=O)[O-])[C@@H]1c1ccccc1C(F)(F)F`, the AC50 is 0.126 µM (active).
Still for that read-out and setting: the same measure for `Cc1cc(Oc2ccccc2)nc(-c2ccccc2)n1`: 11.2 µM (active).
On the same count and under the same terms, the same measure for `N[C@H](C(=O)O)c1ccc(C(=O)O)cc1`: “inactive”.
Turning to `CCC[C@H](Sc1nc(N)nc2nc[nH]c12)C(=O)O`, the activity, negative = inhibition is 25% [at 11.4 µM].
In the case of `O=C1[C@@H]2[C@H]3[C@H](O)[C@H](O)C/C(=N/OCc4ccccc4)[C@H]3CC[C@H]2C(=O)N1c1ccc(F)cc1F`, the activity, negative = inhibition is -4.38% [at 11.4 µM].
In the case of `CC(C)[C@H](NC(=O)OCc1ccccc1)C(=O)N[C@H](C=O)Cc1ccccc1` (Cbz-Val-Phe-aldehyde), the AC50 entry was “inactive”.
In the case of `[O-][n+]1c(CN2CCCCC2)nc2cccc3c2c1-c1ccccc1-3`, the activity, negative = inhibition is 9.09% [at 11.4 µM].
On the same count and under the same terms, with `COC(=O)C/C=C\[C@H](C)[C@@H](OC)c1ccccc1Br` the figure was -6.61% [at 11.4 µM].
As to `CCC/C=C(\CCC)C(NS(=O)(=O)c1ccc(C(F)(F)F)cc1)c1ccc(-c2ccccc2)cc1` (stereo not given), the AC50 was 7.94 µM (active).
As for `CCN(c1ccc(NC(=O)COC(=O)c2ccc3ccccc3n2)cc1)C(C)C`, the AC50 was 4.47 µM (active).
As to `CN(c1ccccc1)c1ccc(/C=c2\s/c(=C(/C#N)C(=O)C(C)(C)C)n(Cc3ccco3)c2=O)cc1`, the AC50 was 1.78 µM (active).
The same measure, in the same setting: with `O=C(Nc1cccc(F)c1)N1CC2(CCN(C(=O)c3cc(C(F)(F)F)cc(C(F)(F)F)c3)CC2)C1` the entry was “inactive”.
The same measure, in the same setting: with `COC(=O)c1cccc(C(=O)Nc2ccc(C)cc2)n1` the figure was 11.2 µM (active); with `Cn1cccc1C(=O)N1CCC2(CC1)CN(Cc1ccc(C#N)cc1)C2`, “inactive”; with `Cc1ccc[n+](CC(=O)c2cc3ccccc3oc2=O)c1`, “inactive”.
The same measure, in the same setting: the same measure for `COc1ccc(-n2nnnc2/C=C\Nc2ccccc2C(=O)c2ccccc2)cc1`: 0.316 µM (active); for `COc1cccc(-c2nccc(NCc3ccc(OC)cc3OC)n2)c1`: 2.51 µM (active).
`COc1ccccc1CN1CCCC2(CCN(C(=O)c3c(C)noc3C)CC2)C1`: the AC50 result was “inactive”.
The same measure, in the same setting: with `O=C(Nc1ccccc1)c1cc(-c2ccccc2Cl)no1` the figure was 2.82 µM (active).

Values taken from PubChem BioAssay AID1851 (National Center for Advancing Translational Sciences (NCATS), 2009).
